Source: PubChem
Shiga inhibitor: A qHTS for Small Molecule Inhibitors of Shiga Toxin. Vero cells, Shiga toxin protein synthesis inhibition reporter. inhibition, % at 38.7 µM. AID 2315, 2010. 9.2% of 290,000 active; in the data active means inhibition mostly above about 28%, no sharp cut-off; inactive means mostly below about 43%; further: 0% is about no effect
Pf growth 48h: Primary qHTS for delayed death inhibitors of the malarial parasite plastid, 48 hour incubation | P. falciparum luciferase growth in erythrocytes, 48 h | 5.9% of 310,000 active | AID 504832, 2011 | Potency, µM (series often up to 28.7 µM), for the others: top-dose activity change, negative = inhibition, usual class: inhibitors; further: potency means the concentration at half of the fitted maximal effect; on the % scale 0 is the no-effect control and ±100 the full control effect
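A one-generation exposure of luciferase-tagged malaria parasites in RPMI 1640/Albumax erythrocyte culture, 37 C and 5% CO2. Inhibition is inferred from decreased luminescence after adding detection reagent.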
Pf growth 96h: Primary qHTS for delayed death inhibitors of the malarial parasite plastid, 96 hour incubation; P. falciparum luciferase reporter growth, 96 h; Potency, µM (highest dose often 28.7 µM), without a hit: at the highest dose activity change, negative = inhibition, usual class: inhibitors; 6.9% of 320,000 active; AID 504834, 2011; further: potency means the concentration at half of the fitted maximal effect; on the % scale 0 is the no-effect control and ±100 the full control effect
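Cell-based qHTS: luciferase-tagged P. falciparum in erythrocytes (2% hematocrit, 0.05% parasitemia final) incubated with compounds for 96 hours, 37 C, 5% CO2; luciferase detection reagent then added and luminescence measured.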
LASV entry inh: qHTS for Inhibitors of binding or entry into cells for Lassa Virus | Lassa virus pseudotype entry inhibition, cell reporter | Potency, µM (highest dose often 37.9 µM), for inactives: at the highest dose activity change, negative = inhibition, usual class: inhibitors | 1.2% of 300,000 active | AID 540256, 2011; calls by dose curve; tested in HEK293 cells; further: potency means the concentration at half of the fitted maximal effect; on the % scale 0 is the no-effect control and ±100 the full control effect; nearly all actives have a fitted effect of over 50% in size
MARV entry inh: qHTS for inhibitors of binding or entry into cells for Marburg Virus; AID 540276, 2011; Potency, µM (titrated, usually from 37.8 µM), for inactives: at the highest dose activity change, negative = inhibition, usual class: inhibitors; Marburg virus pseudotyped entry inhibition, cell reporter; 1.8% of 300,000 active; calls by dose curve; tested in HEK293 cells; further: potency means the concentration at half of the fitted maximal effect; on the % scale 0 is the no-effect control and ±100 the full control effect
Cycloheximide cs: Cycloheximide Counterscreen for Small Molecule Inhibitors of Shiga Toxin | 12% of 300,000 active | max response, % | AID 2314, 2010 | cell reporter, cycloheximide protein synthesis inhibition counterscreen; in the data active means max response mostly above about 13%, no sharp cut-off; inactive means mostly below about 14%; further: read at 38.3 µM for the half of the compounds with a filed dose; 0% is about no effect
* marks the source's active call; other numbers are inactive results; i = inactive; ? = inconclusive; . = no result given; [ ] = dose if it differs, or a comment. Hits are enriched below; roughly 19% of the tested compounds scored in any of these assays. Unless noted, the call rests on the fitted dose curve; in most records, active means well fitted inhibition curve with a large enough effect; inconclusive means small, poorly fitted or top-dose-only effect, or another doubt; inactive means no such curve, though single readings can be large or run the other way.

SMILES | Shiga inhibitor | Pf growth 48h | Pf growth 96h | LASV entry inh | MARV entry inh | Cycloheximide cs
COCCNC(=O)Cn1cc(S(=O)(=O)N2CCN(c3ccccc3F)CC2)c2ccccc2c1=O | 13.9 | -1.5% | 389.7% | ? | -3.8% | 8.0
CCOc1ccc(-c2nonc2NC(=O)c2ccco2)cc1OCC | 36.1* | 0.37µM* | ? | -2.3%[46.1 µM] | -29.8%[46.1 µM] | 18.3
Cn1c(SCc2nc3ccccc3n2CCO)nc2ccccc21 | -11.4 | -8.2% | ? | -14.0% | -19.6% | -4.9
COc1cccc(COC(=O)c2ccc3c(=O)n4c(nc3c2)CCC4)c1OC | . | 13.1µM* | ? | 16.0% | 18.3% | .
Cc1ccc(Nc2cc(C)nc(N3CCOCC3)n2)c(C)c1 | -6.4 | -6.1% | 28.1% | -13.0% | -42.4% | -0.7
COc1ccc(NC(=O)c2ccc3snnc3c2)cc1OC | . | . | . | -19.2%[46.1 µM] | 1.9%[46.1 µM] | .
COc1cc(/C=C(/C#N)c2ccccc2F)ccc1OCc1ccccc1 | 52.7* | 11.7µM* | -3.6% | -20.1% | 28.5% | 34.1*
COc1cccc(NC(=S)N2CCCN(Cc3ccc(F)cc3)C2)c1 | 9.9 | ? | ? | ? | ? | 10.2
CS(=O)(=O)c1ccc2nc(NC(=O)c3ccccc3Cl)sc2c1 | 59.2* | 9.4% | ? | . | . | 15.4*
CC1CN(C(=O)c2ccccc2C(=O)c2ncc[nH]2)CC(C)O1 (stereo unspecified) | 4.8 | 16.4% | -16.2% | 5.1% | 13.5% | -3.7
CCc1sc(C(=O)Nc2nccs2)cc1C | 55.5* | 56.4% | 115.2% | ? | ? | 57.2*
O=C(N/N=C/c1ccc2c(c1)OCO2)C(=O)Nc1cccc(Cl)c1 | 65.3* | 23.9% | -11.6% | 21.6%[46.1 µM] | 7.8%[46.1 µM] | 16.0*
O=C(CCNC(=O)c1ccc(Cl)cc1)NCC(c1ccco1)N1CCCC1 (stereo unspecified) | . | 11.7µM* | ? | -4.6%[46.1 µM] | 13.3% | .
O=C(O)C1Cc2ccccc2CN1C(=O)COc1ccc(Br)cc1 (stereo unspecified) | -11.8 | 7.6% | 19.2% | 4.8% | 1.0%[46.1 µM] | -3.6
c1n[nH]c(SCCCCSc2ncn[nH]2)n1 | -14.0 | . | 114.9% | -2.2% | 3.1% | -6.6
Cc1ccc(C(=O)Nc2cccc3cccnc23)cc1Br | . | . | . | 9.9% | ? | .
CC(=O)N1CCc2cc(S(=O)(=O)NCCCN3CCCCC3)ccc21 | -9.1 | 7.8% | ? | -2.5%[46.1 µM] | -23.1%[46.1 µM] | -2.3
CCOC(=O)c1ccc(N/C(=N\S(=O)(=O)c2ccc(F)cc2F)c2ccccc2)cc1 | -3.9 | ? | 6.57µM* | ? | ? | 0.6
CCCCOc1ccc(NC(=O)CN2CCN(CC)CC2)cc1 | -3.4 | 11.8% | -33.4% | 10.0% | -0.4% | 2.7
CCOC(=O)C1CCN(C(=O)c2ccc3nc(-c4ccc(OC)cc4)c(-c4ccc(OC)cc4)nc3c2)CC1 | -12.6 | 8.28µM* | 8.2% | . | . | -2.7
CC(=O)c1nnn(-c2nc(N)nc(N(c3ccccc3)c3ccccc3)n2)c1C | -23.0 | ? | ? | -9.2% | -13.9% | -1.8
O=C(OCC(=O)N1CCCc2ccccc21)c1ccccc1OC(F)F | . | . | . | 6.1%[46.1 µM] | 4.7%[46.1 µM] | .
O=C1C(Cc2ccccc2)S/C(=N/N=C/c2ccco2)N1c1ccccc1 (stereo unspecified) | -6.9 | 8.0% | 0.262µM* | -19.1% | -8.4% | 6.2
Cc1ccc(/C=C(\C#N)C(=O)Nc2cccc(Br)c2)o1 | . | . | . | 24.7%[46.1 µM] | . | .
Cc1nn(CCCC(=O)Nc2cc(C(F)(F)F)ccc2Cl)c(=O)c2c1sc1ccccc12 | . | . | . | 1.8%[46.1 µM] | 2.3%[46.1 µM] | .
SMILES | Shiga inhibitor | Pf growth 48h | Pf growth 96h | LASV entry inh | MARV entry inh | Cycloheximide cs
O=C(NCCc1ccccc1)c1cccc(N2CCCC2=O)c1 | 30.3* | 98.2% | ? | . | . | 33.2*
CC(=O)Nc1ccc(S(=O)(=O)N(C)CC(=O)NC2CCCC(C)C2C)cc1 (stereo unspecified) | . | ? | -25.2% | -0.5% | -10.2%[46.1 µM] | .
CC(=O)C12CCCCC1CC1C3CC(C)C4(O)CC(=O)CCC4(C)C3CCC12C (stereo unspecified) | -17.5 | 0.0% | 9.28µM* | . | . | -3.0
CSc1ncccc1C(=O)N1CCN(S(=O)(=O)c2cc(C)ccc2C)CC1 | -2.6 | -9.5% | -17.1% | -15.1%[46.1 µM] | 4.0%[46.1 µM] | -4.2
COc1cccc(NC(=O)c2cnc(SC)nc2)c1 | 27.0 | 78.0% | -17.3% | 6.5%[46.1 µM] | ? | 21.3*
CCCC1(c2ccccc2)NC(=O)N(CC(=O)c2[nH]c(C)c(C(=O)OCC)c2C)C1=O (stereo unspecified) | 62.4 | 4.15µM* | 8.28µM* | ? | ? | 9.8
CC(c1ccccc1)N(CCC(c1ccccc1)C1CCOC(C)(C)C1)C(=O)c1ccco1 (stereo unspecified) | -13.6 | 11.7µM* | -4.9% | ? | 3.98µM* | -6.5
O=C(C[n+]1ccc(C(=O)N/N=C/c2ccc(OCc3ccccc3)cc2)cc1)c1ccccc1 | 61.7* | . | ? | 2.9% | ? | 53.7*
CC(C)(C)c1cc(Cl)ccc1OCCn1ccnc1 | -13.0 | 5.86µM* | ? | ? | ? | 1.4
Cc1cccc(OCCCCCn2ccnc2)c1C | 5.9 | ? | ? | ? | ? | 4.6
CCOc1ccc(-c2nonc2NC(=O)c2ccco2)cc1 | -10.5 | 0.3% | 10.4µM* | 14.4%[46.1 µM] | -15.1%[46.1 µM] | -3.0
O=C(CSc1ccc([N+](=O)[O-])cn1)Nc1nccs1 | 4.5 | ? | ? | . | . | 5.4
Nc1nc(CN2CCN(Cc3ccccc3)CC2)nc(N2CCCc3ccccc32)n1 | -16.6 | ? | -3.5% | . | . | -2.7
O=C(Cc1ccc(F)cc1)OCN1C(=O)c2ccccc2C1=O | -24.1 | ? | 14.7µM* | 11.2%[46.1 µM] | 2.7%[46.1 µM] | -3.6
Cc1ccc(C(NC(=O)NC(C)c2ccccc2)C(Cl)(Cl)Cl)cc1F (stereo unspecified) | -14.2 | 4.15µM* | ? | ? | ? | 1.7
Cc1cccc(NC(=O)CN2C(=O)S/C(=C\c3ccccn3)C2=O)c1 | -6.1 | -17.4% | 4.15µM* | . | . | -2.8
COc1cccc(C(=O)CN2C(=O)C(C)(C)Oc3ccc(C(=O)N4CCOCC4)cc32)c1 | -4.5 | -14.2% | 0.0% | 14.0% | 21.4%[46.1 µM] | -1.5
CCOC(=O)C1CCN(c2nc3ccccc3nc2C(C#N)C(=O)NCCc2ccccc2)CC1 (stereo unspecified) | 88.1 | 56.4% | 9.28µM* | . | -3.9% | 48.9*
CN1/C(=C\C(=O)CSc2nnc(NCc3ccccc3)s2)C(C)(C)c2ccccc21 | -3.7 | 7.38µM* | 6.57µM* | -4.9% | 1.4% | -1.3
COc1ccc(-c2c(-c3cc(OC)c(OC)c(OC)c3)noc2C)cn1 | 18.9 | -1.5% | ? | . | . | 6.5
COc1ccc(/C=C/C(=O)NC(=S)NCC2CCCO2)cc1 (stereo unspecified) | 52.9 | 36.3% | 2.1% | ? | -0.6%[46.1 µM] | 17.3
OC(CNCCc1ccc(C(F)(F)F)cc1)COC(c1ccccc1)c1ccccc1 (stereo unspecified) | -23.3 | . | 3.7µM* | . | . | -11.2
